Reference: PubChem BioAssay (Tox21)
Unmarked numbers belong to inactive results. Entries that show only a call come without a potency. Activity calls are given as the source filed them. The call rests on the fitted dose curve; in most records, active means well fitted curve in the direction sought with a large enough effect in the repeat runs; inconclusive means weak or mixed curves; inactive means flat fitted curve, though single readings scatter.

test: qHTS assay to test for compound auto fluorescence at 460 nm (blue) in HEK293 cells (AID 720678); settings: blue autofluorescence 405/460 nm; series mostly up to 91.3 µM
Description: National Center for Advancing Translational Sciences [NCATS]
NIH Chemical Genomics Center [NCGC]
U.S. Environmental Protection Agency [EPA]
National Institutes of Environmental Health Sciences [NIEHS]
National Toxicology Program [NTP]
U.S. Food and Drug Administration [FDA]
Compound auto fluorescence often interferes with screening of the compound library against various biological targets and signaling pathways. Some of these compounds may have fluorophoric properties. Such properties may interfere with the assay outputs resulting in false positives and/or negatives. To decrease such complications and ensure the compound activities are relevant in terms of biological response, the Tox21 10K compound library was screened for auto fluorescence.
From the fluorophores used as reporter signals in our screening assays, the auto fluorescence equivalencies of compounds against three fluorophores have been evaluated: Triamterene, Fluorescein and Rose Bengal sodium for blue, green and red fluorescence, respectively. The fluorescence intensities were measured using Excitation/Emission wavelengths at 405/460nm, 485/535nm and 540/590nm for blue, green and red labels, respectively. This assay includes the blue fluorescence data.
Tox21 Assay Protocol Summary:
2,000 HEK293 cells in 5 uL of culture medium containing 10% dialyzed FBS per well were dispensed into black wall/clear bottom 1536-well plates using a Multidrop Combi Dispenser (Thermo Scientific). The assay plates were incubated for 4-5 hr at 37C to allow cell attachment to the well bottom, followed by the transfer of 23 nL compound or DMSO vehicle by a pintool work station (Kalypsys, San Diego, CA). After the assay plates were incubated overnight at 37C and 5% CO2, fluorescence intensities in the assay plates were measured by an Envision (PerkinElmer, Shelton, CT) plate reader using three labels for measuring blue, green and red fluorescence at […] 460, 535 and 590nm respectively.

SMILES | Potency | fluorescence, % of triamterene
CCN(CC)C(=O)c1ccc(O)c(OC)c1 | inactive | –
COc1cccc(OC)c1 | inactive | –
CCCCCCCCC=O | inactive | –
COc1nc(C)nc(N)n1 | inactive | –
C=C(C)C1CC=C(C)C(O)C1 (stereo not given) | inactive | –
O=[N+]([O-])c1ccc(Oc2ccc([N+](=O)[O-])cc2)cc1 | inactive | –
NS(=O)(=O)c1cc2c(cc1C(F)(F)F)NC(Cc1ccccc1)NS2(=O)=O (stereo not given) | – | 0.0799% [at 18.6 µM]
CC(=O)O[C@H](CC(=O)[O-])C[N+](C)(C)C | inactive | –
CC(C)(C)OC(=O)N1C[C@@H](F)C[C@H]1C(=O)O | inactive | –
CC(=O)NC(Cc1ccccc1)C(=O)O (stereo not given) | inactive | –
CC(C)CCCC(C)CCCC(C)CCCCC(C)CCCC(C)CCCC(C)C (stereo not given) | inactive | –
COC(=O)[C@H]1[C@H]2C[C@@H]3c4[nH]c5cc(OC)ccc5c4CCN3C[C@H]2C[C@@H](OC(=O)COc2ccc(OC)cc2)[C@@H]1OC | inactive | –
c1ccc2cnncc2c1 | inactive | –
O=C(O)CCNC(=O)c1ccc(N=Nc2ccc(O)c(C(=O)O)c2)cc1 | inactive | –
COC(=O)CCCC(=O)O | inactive | –
C=C(C)[C@@H]1CCC2=CC(=O)C[C@@H](C)[C@]2(C)C1 | inactive | –
CCCCCCC(=O)OCC | inactive | –
CC(C=O)Cc1ccc(C(C)C)cc1 (stereo not given) | inactive | –
CC1=CC(C)C(C=O)C(C)C1 (stereo not given) | inactive | –
C=CCOCC(O)CS(=O)(=O)O (stereo not given) | inactive | –

SMILES | Potency | fluorescence, % of triamterene
OC/C=C/c1ccccc1 | inactive | –
CN(C)CCOC(c1ccc(Cl)cc1)c1ccccn1 (stereo not given) | inactive | –
NC(=S)Nc1cccc2ccccc12 | – | -0.0445% [at 3.72 µM]
CCCCCCCCCCCCI | inactive | –
O=[N+]([O-])c1ccc(CCO)cc1 | inactive | –
CCCCCC[C@@H](CCC)C(=O)O | inactive | –
CCC(=O)c1cccc(Cl)c1 | inactive | –
CN(C)C(=O)C(CCN1CCC(O)(c2ccc(Cl)cc2)CC1)(c1ccccc1)c1ccccc1 | inactive | –
C1C2OC2C2C1C1CC2C2OC12 (stereo not given) | inactive | –
CC(C)(O)Cc1ccccc1 | inactive | –
O=C(O)C(O)[C@H](O)[C@@H](O)[C@H](O)[C@H](O)CO (stereo not given in full) | inactive | –
CCCCCCCCCCCCCCC | inactive | –
CC(C)CCOC(=O)CC(C)C | inactive | –
N#CCN(CC#N)CCN(CC#N)CC#N | inactive | –
CCCCCCCCCCCl | inactive | –
CC1CCN(CCCC(=O)c2ccc(F)cc2)CC1 | inactive | –
C=C(C)C(=O)OCCC(C)OC(=O)C(=C)C (stereo not given) | inactive | –
CC12CCC(CC1=O)C2(C)C (stereo not given) | inactive | –
CC/C=C\C#N | inactive | –
CCCCCCCCN(C)CCCCCCCC | inactive | –
